According to the supplement of paper PMC6089552:
The campaign covered roughly 3,200 compounds. About 300 (9.4%) showed activity. For the sample, actives were picked, then their nearest neighbours and some compounds at random.

System: A673/TR/shEF
Experiment: cell viability (LOESS-normalised, relative to median of negative controls) (log2 ratio); higher = more viable cells (less compound effect), active = hit call of the paper (over 3 MAD below the median)
Conditions: treatment time: 72 h
Summary of the method: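 A673/TR/shEF Ewing sarcoma cells (1,500 per well, 384-well plates) were grown with or without doxycycline to induce EWS-FLI1 shRNA knockdown, starting 24 h before compounds. Library compounds at two or more concentrations, with DMSO controls, were added for three days. Cell viability was read by CellTiter-Glo luminescence on an Envision reader, then LOESS-corrected per plate, divided by the median of negative controls and log2-transformed. Hits were wells at least three median absolute deviations from the median of all screened wells.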

[1] = 0.25 µM, library screen: screen1, EWS-FLI1 expression: high (no doxycycline)
[2] = 0.25 µM, library screen: screen1, EWS-FLI1 expression: low (doxycycline-induced shRNA knockdown)
[3] = 2.5 µM, library screen: screen1, EWS-FLI1 expression: high (no doxycycline)
[4] = 2.5 µM, library screen: screen1, EWS-FLI1 expression: low (doxycycline-induced shRNA knockdown)
[5] = 0.103 µM, library screen: screen3, EWS-FLI1 expression: high (no doxycycline)
[6] = 0.103 µM, library screen: screen3, EWS-FLI1 expression: low (doxycycline-induced shRNA knockdown)
[7] = 0.308 µM, library screen: screen3, EWS-FLI1 expression: high (no doxycycline)
[8] = 0.308 µM, library screen: screen3, EWS-FLI1 expression: low (doxycycline-induced shRNA knockdown)
[9] = 0.926 µM, library screen: screen3, EWS-FLI1 expression: high (no doxycycline)
[10] = 0.926 µM, library screen: screen3, EWS-FLI1 expression: low (doxycycline-induced shRNA knockdown)
[11] = 2.8 µM, library screen: screen3, EWS-FLI1 expression: high (no doxycycline)
[12] = 2.8 µM, library screen: screen3, EWS-FLI1 expression: low (doxycycline-induced shRNA knockdown)
[13] = 8.3 µM, library screen: screen3, EWS-FLI1 expression: high (no doxycycline)
[14] = 8.3 µM, library screen: screen3, EWS-FLI1 expression: low (doxycycline-induced shRNA knockdown)
[15] = 25 µM, library screen: screen3, EWS-FLI1 expression: high (no doxycycline)
[16] = 25 µM, library screen: screen3, EWS-FLI1 expression: low (doxycycline-induced shRNA knockdown)
[17] = 0.025 µM, library screen: screen2, EWS-FLI1 expression: high (no doxycycline)
[18] = 0.025 µM, library screen: screen2, EWS-FLI1 expression: low (doxycycline-induced shRNA knockdown)
[19] = 0.25 µM, library screen: screen2, EWS-FLI1 expression: high (no doxycycline)
[20] = 0.25 µM, library screen: screen2, EWS-FLI1 expression: low (doxycycline-induced shRNA knockdown)
[21] = 2.5 µM, library screen: screen2, EWS-FLI1 expression: high (no doxycycline)
[22] = 2.5 µM, library screen: screen2, EWS-FLI1 expression: low (doxycycline-induced shRNA knockdown)
[23] = 25 µM, library screen: screen2, EWS-FLI1 expression: high (no doxycycline)
[24] = 25 µM, library screen: screen2, EWS-FLI1 expression: low (doxycycline-induced shRNA knockdown)

Measured: cell viability (log2)

C[C@@H]1CC[C@@]2(OC1)O[C@H]1C[C@H]3[C@@H]4CC[C@@H]5C[C@@H](O)CC[C@]5(C)[C@H]4CC[C@]3(C)[C@H]1[C@@H]2C
inactive: [1] 0.0641 | [2] 0.0518 | [3] 0.077 | [4] 0.0287

CSc1nnc(-c2ccccc2)c(-c2ccccc2)n1
inactive: [1] 0.103 | [2] 0.00324 | [3] 0.0984 | [4] 0.0395

COc1cc(OC)c2c(c1)O[C@H](c1cc(OC)c(OC)c(OC)c1)[C@H](OC(=O)c1cc(OC)c(OC)c(OC)c1)C2
inactive: [1] 0.0414 | [2] 0.0159 | [3] 0.0705 | [4] -0.00627

CC1OC(OC2C(O)COC(OC3C(C)OC(OC4C(OC(=O)C56CCC(C)(C)CC5C5=CCC7C8(C)CCC(OC9OC(CO)C(O)C(O)C9O)C(C)(C)C8CCC7(C)C5(C)CC6O)OCC(O)C4O)C(O)C3O)C2O)C(O)C(O)C1O (stereo not given)
inactive: [1] 0.0486 | [2] 0.0258 | [3] 0.0372 | [4] 0.223

COC(=O)c1c(C)c2c(c(C)c1OC)OC(=O)c1c(C)c(Cl)c(OC)c(Cl)c1O2
inactive: [1] 0.0616 | [2] 0.043 | [3] 0.0828 | [4] 0.0347

O=c1[nH]c(=O)n([C@H]2C[C@H](O)[C@@H](CO)O2)cc1C(F)(F)F
inactive: [5] 0.105 | [6] 0.105 | [1] -0.0346 | [2] 0.0988 | [7] 0.134 | [8] 0.147 | [9] 0.108 | [10] 0.0588 | [3] 0.0509 | [4] 0.029 | [11] 0.0746 | [12] 0.0921 | [13] 0.0584 | [14] 0.048 | [16] 0.124
active: [15] -0.362

Cc1cn([C@H]2C[C@H](N=[N+]=[N-])[C@@H](CO)O2)c(=O)[nH]c1=O
inactive: [17] 0.0606 | [18] 0.0603 | [2] -0.108 | [19] 0.183 | [20] 0.0909 | [21] 0.12 | [22] 0.103 | [23] 0.0992 | [24] 0.0558
active: [1] -0.142 | [3] -1.07 | [4] -0.798

Cc1cn([C@@H]2C[C@@H](O)[C@H](CO)O2)c(=O)[nH]c1=O
inactive: [5] 0.207 | [6] 0.0457 | [7] 0.0611 | [8] 0.118 | [9] 0.128 | [10] 0.0817 | [11] 0.203 | [12] 0.115 | [13] 0.177 | [14] 0.101 | [15] 0.139 | [16] 0.167

Cc1cn([C@H]2C=C[C@@H](CO)O2)c(=O)[nH]c1=O
inactive: [5] -0.00295 | [6] 0.0515 | [19] 0.197 | [20] 0.032 | [7] -0.0178 | [8] 0.0223 | [9] 0.0714 | [10] 0.0163 | [21] 0.101 | [22] 0.0899 | [11] 0.0507 | [12] 0.0197 | [13] 0.102 | [14] 0.0821 | [15] 0.0208 | [16] 0.0668

O=c1[nH]c(=O)n([C@H]2C[C@H](O)[C@@H](CO)O2)cc1Br
inactive: [19] 0.238 | [20] 0.0517 | [21] 0.037 | [22] 0.0646

C[C@H]1O[C@@H](n2cc(F)c(=O)[nH]c2=O)[C@H](O)[C@@H]1O
inactive: [17] 0.0333 | [18] 0.0231 | [2] 0.08 | [19] -0.00269 | [20] 0.0834 | [4] -0.0424 | [22] 0.0331
active: [1] -0.21 | [3] -1.24 | [21] -0.257 | [23] -2.97 | [24] -0.654

CCc1cn([C@H]2C[C@H](O)[C@@H](CO)O2)c(=O)[nH]c1=O
inactive: [17] 0.0952 | [18] 0.0914 | [1] 0.152 | [2] 0.0662 | [19] 0.0236 | [20] 0.0662 | [3] 0.079 | [4] 0.152 | [21] 0.176 | [22] 0.0177 | [23] -0.0289 | [24] 0.0946

O=c1[nH]c(=O)n([C@H]2C[C@H](O)[C@@H](CO)O2)cc1/C=C/Br
inactive: [19] 0.184 | [20] 0.138 | [21] 0.072 | [22] 0.108

O=c1[nH]c(=O)n([C@H]2C[C@H](O)[C@@H](CO)O2)cc1F
active: [1] -1.07 | [19] -0.231 | [7] -0.266 | [9] -0.534 | [3] -1.48 | [21] -0.805 | [11] -0.621 | [13] -0.85 | [23] -0.944 | [15] -1.03
inactive: [17] 0.0911 | [18] 0.0185 | [5] 0.0528 | [6] 0.0374 | [2] 0.23 | [20] 0.103 | [8] 0.079 | [10] 0.0595 | [4] 0.156 | [22] 0.138 | [12] 0.0813 | [14] 0.0595 | [24] -0.0409 | [16] 0.0541

CCCCCOC(=O)Nc1nc(=O)n([C@@H]2O[C@H](C)[C@@H](O)[C@H]2O)cc1F
inactive: [5] 0.057 | [6] 0.111 | [7] 0.147 | [8] 0.143 | [9] 0.154 | [10] 0.121 | [11] 0.179 | [12] 0.14 | [13] 0.166 | [14] 0.0924 | [15] 0.195 | [16] 0.124

O=C(O)c1cc(=O)c(O)c2c(O)c(O)ccc2c1
inactive: [1] 0.0685 | [2] 0.0312 | [3] 0.157 | [4] 0.0783

Fc1cccc(CN2CCN(Cc3ccco3)CC2)c1
inactive: [1] 0.0188 | [2] 0.159 | [3] 0.104 | [4] 0.135

C=CCCCCCCCCCCCC=CC(O)COC(C)=O (stereo not given)
inactive: [1] -0.0116 | [2] 0.0382 | [3] 0.137 | [4] 0.0541

CC12CCC(=O)C=C1CCC1C2C(O)CC2(C)C1CCC2(O)C(=O)COC(=O)CCC(=O)O (stereo not given)
inactive: [19] 0.252 | [20] 0.0354 | [21] 0.189 | [22] 0.145

CCSCCOC(=O)C1=C(C)NC2=C(C(=O)CC(C)(C)C2)C1c1coc2ccccc2c1=O (stereo not given)
inactive: [1] 0.0909 | [2] 0.0763 | [3] 0.107 | [4] 0.00786

CCOc1ccc2nc(SC)nc(C)c2c1
inactive: [1] 0.0636 | [2] 0.0768 | [3] 0.137 | [4] -0.103

CC1CC2C3CCC4=CC(=O)C=CC4(C)C3C(=O)CC2(C)[C@@]1(O)C(=O)CO (stereo not given in full)
inactive: [5] 0.145 | [6] -0.00246 | [7] 0.132 | [8] 0.12 | [9] 0.101 | [10] 0.0958 | [11] 0.116 | [12] 0.077 | [13] 0.0168 | [14] 0.08 | [15] 0.0762 | [16] 0.0993

COc1ccc(CN2CCN(Cc3ccccc3Br)CC2)cc1OC
inactive: [1] 0.0838 | [2] 0.133 | [3] 0.0605 | [4] 0.115

Cc1cc(O)c2c(c1)Cc1cccc(O)c1C2=O
inactive: [1] 0.119 | [2] 0.00964 | [3] 0.16 | [4] 0.111

O=C1CSC(=O)N1CCN1C(=O)SC(=Cc2ccc(O)cc2)C1=O
inactive: [1] 0.0789 | [2] 0.0957 | [3] 0.0804 | [4] -0.00491

O=C(Oc1cc(O)cc2c1CC(OC(=O)c1cc(O)c(O)c(O)c1)C(c1ccc(O)c(O)c1)O2)c1cc(O)c(O)c(O)c1 (stereo not given)
inactive: [1] 0.117 | [2] -0.00743 | [3] 0.128 | [4] -0.0369

CCCCCCCCCCCCCCCCCC(=O)NCC(COP(=O)([O-])OCC[N+](C)(C)C)OCC (stereo not given)
inactive: [19] 0.252 | [20] 0.0979 | [21] 0.243 | [22] 0.0461

CC(CN1c2ccccc2Sc2cccnc21)N(C)C (stereo not given)
inactive: [1] 0.132 | [2] 0.0453 | [3] 0.0549 | [4] 0.034

CN(C)c1cc2c(Nc3ccc4c(cnn4Cc4ccccc4)c3)ncnc2cn1
inactive: [19] 0.124 | [20] 0.0545 | [21] 0.147 | [22] 0.0613

COc1cc2ncnc(Nc3ccc(O)cc3)c2cc1OC
inactive: [19] 0.241 | [20] 0.0114 | [21] 0.112 | [22] 0.0956

C#Cc1cccc(Nc2ncnc3cc(OC)c(OCCCCCCC(=O)NO)cc23)c1
inactive: [5] -0.0787 | [6] -0.0134 | [7] -0.0791 | [8] -0.0194
active: [9] -0.53 | [10] -0.197 | [11] -1.73 | [12] -0.607 | [13] -2.92 | [14] -0.618 | [15] -3.65 | [16] -1.64

COCC(=O)NC/C=C/c1ccc2ncnc(Nc3ccc(Oc4ccc(C)nc4)c(C)c3)c2c1
inactive: [5] 0.0492 | [6] 0.0262 | [7] -0.0204 | [8] 0.0495 | [9] -0.0118 | [10] 0.013 | [11] -0.0655 | [12] -0.0248 | [13] -0.00849 | [14] 0.0384 | [15] -0.127 | [16] -0.105

COc1cc2ncnc(Nc3cccc(Cl)c3)c2cc1OC
0.289: [1]
inactive: 0.025 µM, library screen: screen1, EWS-FLI1 expression: high (no doxycycline) 0.237 | 0.025 µM, library screen: screen1, EWS-FLI1 expression: low (doxycycline-induced shRNA knockdown) 0.01 | [2] 0.0337 | [19] 0.134 | [20] 0.0168 | [4] 0.122 | [21] 0.175 | [22] 0.00846
active: [3] -0.137 | 25 µM, library screen: screen1, EWS-FLI1 expression: high (no doxycycline) -0.119
0.297: 25 µM, library screen: screen1, EWS-FLI1 expression: low (doxycycline-induced shRNA knockdown)

C#Cc1cccc(Nc2ncnc3cc(OCCOC)c(OCCOC)cc23)c1
inactive: [5] 0.107 | [6] 0.0915 | [7] 0.189 | [8] 0.0523 | [9] 0.0696 | [10] 0.0933 | [11] 0.0439 | [12] 0.0596 | [13] 0.105 | [14] 0.0233 | [15] -0.0778 | [16] -0.0451
